Where “and” joins values, the source holds several entries; their conditions need not be identical. Equal entries are not always repeated. Records with an inconclusive call do not appear. A call without a number means that no potency is given here. Calls of active or inactive are those of the source. Calls follow the shape of the dose curve; as a rule, active = well fitted cell-killing curve with a large enough effect; inconclusive = small, poorly fitted or top-dose-only effect; inactive = flat fitted curve, though single readings scatter.
Potency is read from the fitted curve at half-maximal effect.

The assay can be described thus: qHTS of pediatric cancer cell lines to identify multiple opportunities for drug repurposing: Primary screen for DAOY cells (AID 1347090). Also: nearly all actives have a fitted effect of over 55% in size. As to conditions: DAOY medulloblastoma viability, CellTiter-Glo luminescence, 48 h; series mostly up to 46 µM. The text has this:
Drug repurposing or repositioning has been offered as a strategy for drug development in oncology programs. This approach has special potential for childhood cancers and other rare or orphan diseases, where the expected return on new drug development has been a disincentive to pharmaceuticals.
In this project we exploit the poly-pharmacology of drugs to discover new indications via phenotypic screening of a panel of 19 well-characterized cell lines derived from solid tumors seen in children and adolescents. The goal is to identify approved drugs with previously unrecognized anticancer properties that has the potential to reveal new mechanisms and biological processes involved in carcinogenesis or drug resistance. We employed a titration-based paradigm (quantitative high-throughput screening or qHTS), where all compounds were tested at multiple concentrations for their effect on cell viability. Concentration-response curves (CRCs) were derived directly from the primary screen, and both potency and efficacy values were used to identify compounds with robust bioactivity profiles. We screened the NIH Chemical Genomics Center (NCGC) Pharmaceutical Collection (NPC) and Mechanism Interrogation Plate (MIPE) small molecule collections of approved and investigational compounds against these cell lines; and measured metabolically active cells after 48 hours of compound treatment as a proxy for cell viability.
Assay Submitter: Nathalia J. Martinez, National Center for Advancing Translational Sciences, National Institutes of Health, Rockville, MD, USA; email: natalia.martinez@nih.gov
[1] Shen, M et al. Quantitative high-throughput phenotypic screening of pediatric cancer cell lines identifies multiple opportunities for drug repurposing. Oncotarget 2017 Dec 19;9(4):4758-4772. PMID 29435139.
The cells were obtained from University of North Carolina (UNC), Pediatric Preclinical Testing Program (PPT), and Coriell Institute (CI).
qHTS cell viability assay:
Cells were assayed in growth media at a density of 500-1,000 cells/well. Five microliters of cells were dispensed into 1,536-well, white, solid-bottom, TC-treated plates (Greiner Bio One) using a multidrop dispenser and incubated at 37 degrees C, 5% CO2, under a humidified atmosphere for 5 hours. Twenty-three nanoliters of compounds and controls (neutral control DMSO or positive control bortezomib at final concentration of 2.3 µM) were subsequently transferred by Kalypsys pintool. For primary screens, the MIPE collection was tested at 11-point dilutions (final concentrations range from 0.78 nM to 46 µM) and the NPC collection at 8-point dilutions (final concentrations range from 0.59 nM to 46 µM). Compounds tested in follow-up screens were assayed at 11-point dilutions. Cells were incubated for 48 hours, followed by addition of 3 uL of CellTiter-Glo (Promega). After a 15 min incubation at room temperature, samples were analyzed for luminescence intensity using a ViewLux High-throughput CCD imager equipped with clear filters.
For orientation: qHTS replaces the single test concentration by a dilution series.
For `CN1C(C(=O)Nc2ccccn2)=C(O)c2ccccc2S1(=O)=O`, the Potency result was “inactive”.
Turning to `Nc1ccn([C@H]2CC[C@@H](CO)O2)c(=O)n1`, the Potency result was “inactive”.
With `Cc1cn([C@H]2C[C@H](N=[N+]=[N-])[C@@H](CO)O2)c(=O)[nH]c1=O`, the Potency result is “inactive”.
As for `COc1cc2c(c(OC)c1OC)-c1ccc(OC)c(=O)cc1[C@@H](NC(C)=O)CC2`, the Potency is 8.4 nM (active).
For the compound `Cc1ccc(C(=O)Nc2ccc(S(=O)(=O)O)c3cc(S(=O)(=O)O)cc(S(=O)(=O)O)c23)cc1NC(=O)c1cccc(NC(=O)Nc2cccc(C(=O)Nc3cc(C(=O)Nc4ccc(S(=O)(=O)O)c5cc(S(=O)(=O)O)cc(S(=O)(=O)O)c45)ccc3C)c2)c1`, the Potency result was “inactive”.
With `CCOC(=O)C(C)(C)Oc1ccc(Cl)cc1`, the Potency entry was “inactive”.
For `CC(C)C(=O)Nc1ccc([N+](=O)[O-])c(C(F)(F)F)c1`, the Potency was 4690 nM (active).
Under `O=c1[nH]cc(F)c(=O)[nH]1` stands “inactive”.
Consider `COc1ccccc1OCC(O)CN1CCN(CC(=O)Nc2c(C)cccc2C)CC1` (stereo not given), for which the Potency result was “inactive”.
As for `O=c1c(-c2ccc(O)cc2)coc2cc(O)cc(O)c12`, the Potency result is “inactive”.
Turning to `CCN1CCCC1CNC(=O)c1cc(S(=O)(=O)CC)c(N)cc1OC` (stereo not given), the Potency entry is “inactive”.
Take `CC[N+](CC)(CC)CCOc1cccc(OCC[N+](CC)(CC)CC)c1OCC[N+](CC)(CC)CC`: the Potency entry is “inactive”.
`O=C(c1ccc(F)cc1)C1CCN(CCn2c(=O)[nH]c3ccccc3c2=O)CC1`: the Potency result is “inactive”.
As to `NC(=O)OCC(COC(N)=O)c1ccccc1`, the Potency entry is “inactive”.
The value for `Cn1c(=O)c2[nH]cnc2n(C)c1=O` was “inactive”; that for `COc1nc(C)nc(Cl)c1NC1=NCCN1` was “inactive”.
The value for `NC12CC3CC(CC(C3)C1)C2` was “inactive”; that for `CS(=O)(=O)Nc1ccc([N+](=O)[O-])cc1Oc1ccccc1` was “inactive”.
Under `Cc1ccccc1N1C(=O)c2cc(S(N)(=O)=O)c(Cl)cc2NC1C` (stereo not given) stands “inactive”; under `Clc1ccc(C(c2ccccc2Cl)C(Cl)Cl)cc1` (stereo not given), “inactive”; under `CN(CCOc1ccc(NS(C)(=O)=O)cc1)CCc1ccc(NS(C)(=O)=O)cc1`, “inactive”.
`Fc1ccc([C@@H]2CCNC[C@H]2COc2ccc3c(c2)OCO3)cc1`: the Potency entry is “inactive”.
`COc1cc2nc(N3CCN(C(=O)C4COc5ccccc5O4)CC3)nc(N)c2cc1OC` (stereo not given): the Potency result is “inactive”.
For the compound `CN1C2CCC1CC(OC(=O)C(CO)c1ccccc1)C2` (stereo not given), the Potency result was “inactive”.
On to `COc1ccccc1N1CCN(CC(O)COc2cccc3ccccc23)CC1` (stereo not given), for which the Potency result is “inactive”.
Under `O=C(C1CCCCC1)N1CC(=O)N2CCc3ccccc3C2C1` (stereo not given) stands “inactive”; under `CCC1(C)CC(=O)NC1=O` (stereo not given), “inactive”.
Regarding `C[C@](N)(Cc1ccc(O)c(O)c1)C(=O)O`, the Potency result is “inactive”.
Turning to `O=C(Nc1ccc([N+](=O)[O-])cc1Cl)c1cc(Cl)ccc1O`, the Potency is 1.46 µM (active) and 1.18 µM (active).
Turning to `CN(C)c1nc(N(C)C)nc(N(C)C)n1`, the Potency entry is “inactive”.
Turning to `NC(=O)NO`, the Potency entry is “inactive”.
For `COc1ccccc1OCCNCC(O)COc1cccc2[nH]c3ccccc3c12` (stereo not given), the Potency entry was “inactive”.
For `NS(=O)(=O)c1cc2c(cc1Cl)NCNS2(=O)=O`, the Potency entry is “inactive”.
As for `Cn1c(=O)c2c(ncn2C)n(C)c1=O`, the Potency result was “inactive”.
For the compound `CC(C)(C)C(=O)Oc1ccc(S(=O)(=O)Nc2ccccc2C(=O)NCC(=O)O)cc1`, the Potency result was “inactive”.
For `O=C(CCCN1CCC(O)(c2ccc(Cl)cc2)CC1)c1ccc(F)cc1`, the Potency result is “inactive”.
The value for `NCCS(=O)(=O)O` was “inactive”.
As for `COc1ccc2[nH]cc(CCNC(C)=O)c2c1`, the Potency entry is “inactive”.
As to `CN1CCC(=C2c3ccccc3C=Cc3ccccc32)CC1`, the Potency result was “inactive”.
For the compound `CN(C)C(=N)N=C(N)N`, the Potency entry was “inactive”.

These data come from PubChem BioAssay (NCATS).
